We go through 110 sequences from PMC6212790, “How bacterial xenogeneic silencer rok distinguishes foreign from self DNA in its resident genome”.

Over roughly 33,000 sequences, “e-score” has its median near -0.038; the highest 2% begin near 0.33. Shown is part of a subset that was picked to be rich in the highest values.

The assay has as its target T1, GST-Rok-C97-191 (Bacillus subtilis subsp. subtilis str. …, UniProt O34857 97-191).
T1 sequence: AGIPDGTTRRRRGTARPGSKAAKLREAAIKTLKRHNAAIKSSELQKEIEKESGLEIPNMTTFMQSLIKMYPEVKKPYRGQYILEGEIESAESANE
Kind of assay: protein binding microarray; Rok is a gene silencer of Bacillus subtilis; high values mean tight binding. The note with it: protein: recombinant; tags: GST (pTH5325, pDEST15-Magic modified); dsDNA, one strand shown. The gist of the method: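 Every oligonucleotide joins a 25-mer constant primer to a 35-mer variable part drawn from a de Bruijn sequence of order 10, so each non-palindromic 8-mer appears at least 32 times and each palindromic 8-mer 16 times. The preference for every 8-mer is reported as a unitless, rank-based enrichment score (E-score). This score spans 0.5 for the most favored 8-mer to −0.5 for the most disfavored.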
Turning to TAGACGAA, the binding signal amounted to -0.0468 E-score.

In the case of ACTGGGCT, the binding signal is -0.135 E-score.

As for ACTTTTGA, the binding signal is 0.0573 E-score.

As for CGTCTGAA, the binding signal stood at -0.0845 E-score.

Turning to CAAGTACA, the binding signal is 0.151 E-score.

On to ACGGCCAG, for which the binding signal was -0.104 E-score.

Turning to TCTAATAA, the binding signal was 0.105 E-score.

For CATATTAC, the binding signal was determined as 0.22 E-score.

ACCTACCT: the binding signal is 0.154 E-score.

Consider GGTAGAAC, for which the binding signal was 0.4 E-score.

In the case of GCTCGACA, the binding signal stood at -0.145 E-score.

Consider ACCAGTAG, for which the binding signal worked out at 0.259 E-score.

CAAAACTC: the binding signal was 0.162 E-score.

Turning to ATAGTTCA, the binding signal is 0.265 E-score.

Consider AACTAGGG, for which the binding signal was determined as -0.0014 E-score.

Regarding GAGAAAAA, the binding signal came out at 0.0631 E-score.

Consider ACATGCTA, for which the binding signal is 0.33 E-score.

As to AATATTGT, the binding signal was 0.372 E-score.

AGTCGTAC: the binding signal is 0.108 E-score.

Take TAAATTTA: the binding signal was 0.405 E-score.

As to GAACTACC, the binding signal amounted to 0.367 E-score.

For the sequence GACTACTA, the binding signal stood at 0.373 E-score.

Regarding AATATATG, the binding signal amounted to 0.337 E-score.

ATTACAGC: the binding signal was found to be 0.215 E-score.

Consider CTATATTC, for which the binding signal came out at 0.274 E-score.

As for ACTAAATC, the binding signal came to 0.35 E-score.

In the case of ACCTCGAT, the binding signal was 0.113 E-score.

Turning to ACAAATAC, the binding signal was 0.266 E-score.

As to GTTAACTA, the binding signal came out at 0.376 E-score.

Take AAACTGGG: the binding signal stood at -0.197 E-score.

For CAGTAAAA, the binding signal turned out to be 0.188 E-score.

On to AGCAATTG, for which the binding signal is 0.332 E-score.

On to GTGTTGTA, for which the binding signal was determined as 0.158 E-score.

For AATTTAGT, the binding signal was 0.165 E-score.

Take GGGTAATA: the binding signal was determined as 0.272 E-score.

Regarding AAACTACT, the binding signal amounted to 0.464 E-score.

With GCGTGAGA, the binding signal is -0.00817 E-score.

Turning to AACTAGAT, the binding signal turned out to be 0.388 E-score.

With TCCTGCGA, the binding signal was -0.149 E-score.

Consider GTATATAC, for which the binding signal is 0.43 E-score.

On to GAGCTCGA, for which the binding signal was found to be 0.0407 E-score.

On to AAATTATT, for which the binding signal stood at 0.296 E-score.

ATAGTATA: the binding signal was 0.334 E-score.

For CACGAAGC, the binding signal is -0.104 E-score.

In the case of AATATTGA, the binding signal came out at 0.22 E-score.

Turning to CCTGTCCC, the binding signal was 0.0167 E-score.

For CTCCATAA, the binding signal was determined as -0.175 E-score.

For the sequence TAATTCCA, the binding signal was 0.207 E-score.

As to GGTAGTGA, the binding signal was 0.144 E-score.

Regarding AATCTATA, the binding signal worked out at 0.4 E-score.

On to AGAAAAGC, for which the binding signal is 0.217 E-score.

With TCTATGCA, the binding signal came to 0.172 E-score.

On to AAATACTG, for which the binding signal is 0.283 E-score.

Regarding CGAATATA, the binding signal was found to be 0.245 E-score.

Take TACTACGA: the binding signal came to 0.291 E-score.

As to AAGTATAA, the binding signal is 0.187 E-score.

As to AAATCTGC, the binding signal was -0.0413 E-score.

Regarding GTGGTAAA, the binding signal was found to be 0.21 E-score.

Consider CGTTTATC, for which the binding signal is 0.231 E-score.

As to ATATCGTA, the binding signal worked out at 0.263 E-score.

Take CGGTCCAG: the binding signal is -0.196 E-score.

As for CGATTATC, the binding signal was determined as 0.0925 E-score.

As for TAAGTCAA, the binding signal came to -0.0154 E-score.

For the sequence CCAACTCG, the binding signal turned out to be -0.0471 E-score.

As to GCGCTCTA, the binding signal turned out to be 0.0916 E-score.

For CCATGTAC, the binding signal is 0.185 E-score.

For the sequence CAACTACG, the binding signal worked out at 0.113 E-score.

Regarding AATGTACA, the binding signal was 0.34 E-score.

For AACTATAG, the binding signal stood at 0.327 E-score.

As for AAGTATTA, the binding signal was found to be 0.349 E-score.

Consider CGTTGTCA, for which the binding signal amounted to 0.0104 E-score.

For ACTTTCGC, the binding signal came out at 0.0461 E-score.

ATGATAGA: the binding signal is 0.36 E-score.

On to ATGACGTA, for which the binding signal was -0.0485 E-score.

Consider AGTCAACT, for which the binding signal is 0.173 E-score.

For GCTAATTA, the binding signal was 0.289 E-score.

On to ATACTAAC, for which the binding signal was 0.103 E-score.

As to GAGTCTTA, the binding signal was -0.0226 E-score.

AGTATCTG: the binding signal amounted to 0.198 E-score.

As to AGCTAGGA, the binding signal was found to be -0.00935 E-score.

For the sequence CTGGTAGA, the binding signal came out at 0.324 E-score.

For the sequence AATGTACG, the binding signal turned out to be 0.155 E-score.

With AGATATAC, the binding signal was found to be 0.221 E-score.

As to AACTGAGC, the binding signal was 0.0188 E-score.

Take AATTTCTA: the binding signal was found to be 0.355 E-score.

Turning to AGATAGTA, the binding signal was 0.376 E-score.

As to CGCTTAGA, the binding signal is -0.0215 E-score.

With AAACTACA, the binding signal came out at 0.387 E-score.

With AAAATCTC, the binding signal is 0.242 E-score.

Take ACAGTTGA: the binding signal is 0.152 E-score.

For the sequence GCATCCGC, the binding signal was -0.147 E-score.

On to ATATTCTC, for which the binding signal is 0.327 E-score.

With AAGTACTC, the binding signal is 0.146 E-score.

Take AACTACAC: the binding signal turned out to be 0.33 E-score.

For ATACTATG, the binding signal was 0.254 E-score.

Turning to GATAAGAA, the binding signal came out at 0.0314 E-score.

Consider ATAACTAC, for which the binding signal is 0.323 E-score.

AATGGCGG: the binding signal was -0.112 E-score.

Regarding CCAACTGA, the binding signal was -0.0233 E-score.

On to AGGGACCC, for which the binding signal was -0.173 E-score.

Turning to GAATTACC, the binding signal is 0.18 E-score.

Turning to AGGAGAAA, the binding signal was 0.073 E-score.

With ATTGTATA, the binding signal was determined as 0.317 E-score.

For the sequence ACTCTTTA, the binding signal was 0.0447 E-score.

With AACTAAGA, the binding signal is 0.223 E-score.

For CGGTAGAG, the binding signal stood at -0.0194 E-score.

Consider CAGCTCGG, for which the binding signal came out at -0.0345 E-score.

As for ATACTAGA, the binding signal was found to be 0.305 E-score.

As for CGCGGTAG, the binding signal is 0.00539 E-score.

Turning to TATAGTCA, the binding signal was determined as 0.119 E-score.
